From PubChem BioAssay (NCATS)
Values without a mark were called inactive. Records with an inconclusive call do not appear. Where a call stands in place of a potency, no number is given. The source holds several records for some structures; these can differ, active in one and inactive in another. Activity calls are given as the source filed them. Calls come from the whole dose curve; as a rule, active = well fitted curve in the direction sought with a large enough effect; inconclusive = small, poorly fitted or top-dose-only effect, or another doubt; inactive = no such curve, though single readings can be large; an effect the other way counts as inactive or inconclusive.

Columns and labels:
[1] = target: DNA repair nuclease/redox regulator APEX1 (Homo sapiens) (UniProt P27695); test: qHTS Validation Assay for Inhibitors of the Human Apurinic/apyrimidinic Endonuclease 1 (APE1) (AID 1705;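 note: TAMRA fluorescence gain over two minutes as APE1 cuts a quenched THF abasic duplex; series mostly up to about 57 µM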)
Sequence of DNA repair nuclease/redox regulator APEX1 (Homo sapiens) (P27695 whole entry, looked up): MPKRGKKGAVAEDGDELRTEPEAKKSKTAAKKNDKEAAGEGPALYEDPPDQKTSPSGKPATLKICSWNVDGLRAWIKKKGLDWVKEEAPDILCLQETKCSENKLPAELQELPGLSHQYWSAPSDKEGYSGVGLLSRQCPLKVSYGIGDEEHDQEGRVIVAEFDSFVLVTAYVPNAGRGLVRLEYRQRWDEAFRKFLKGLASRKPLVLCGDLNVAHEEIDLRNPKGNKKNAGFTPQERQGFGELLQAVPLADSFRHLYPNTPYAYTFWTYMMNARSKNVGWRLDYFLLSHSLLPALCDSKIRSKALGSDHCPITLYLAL
Summary of the method: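 Substrate: 50 nM final fluorophore/quencher THF-abasic duplex. Enzyme preincubated with compounds 15 min, RT. Progress derived from fluorescence difference, third minus first kinetic read.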

[2] = qHTS for differential inhibitors of proliferation of Plasmodium falciparum line 7G8 (AID 1815);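 note: parasite growth measured after three days of incubation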
[3] = qHTS for differential inhibitors of proliferation of Plasmodium falciparum line GB4 (AID 1816); conditions: Potency: Plasmodium falciparum GB4 proliferation inhibition;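 note: parasite growth measured after 72 h incubation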
[4] = qHTS for differential inhibitors of proliferation of Plasmodium falciparum line 3D7 (AID 1876);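 note: parasite growth measured after three days of culture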
[5] = qHTS for differential inhibitors of proliferation of Plasmodium falciparum line Dd2 (AID 1882); conditions: Potency: Plasmodium falciparum Dd2 proliferation inhibition; note: series mostly up to about 29 µM; nearly all actives have a fitted effect of over 65% in size
Summary of the method: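 Dd2-infected erythrocytes (0.3% parasitemia, 2.5% hematocrit final) incubated with compound 72 h at 37 C, 5% CO2; lysed with saponin/Triton buffer containing SYBR Green I, incubated overnight in the dark, then read by fluorescence (485/535 nm). Normalized to 0.29 uM artemisinin and DMSO.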

[6] = qHTS for differential inhibitors of proliferation of Plasmodium falciparum line W2 (AID 1883); conditions: Potency: Plasmodium falciparum W2 proliferation inhibition;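 note: parasites grown with compound for 72 h before lysis and staining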
[7] = qHTS for differential inhibitors of proliferation of Plasmodium falciparum line HB3 (AID 1886); conditions: Potency: Plasmodium falciparum HB3 proliferation inhibition;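 note: parasites grown with compound for 72 h before SYBR Green readout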
[8] = target: ATP-dependent DNA helicase Q1 (Homo sapiens) (UniProt P46063); test: qHTS Validation Assay for Inhibitors of RecQ-Like Dna Helicase 1 (RECQ1) (AID 2353)
Sequence of ATP-dependent DNA helicase Q1 (Homo sapiens) (P46063 whole entry, looked up): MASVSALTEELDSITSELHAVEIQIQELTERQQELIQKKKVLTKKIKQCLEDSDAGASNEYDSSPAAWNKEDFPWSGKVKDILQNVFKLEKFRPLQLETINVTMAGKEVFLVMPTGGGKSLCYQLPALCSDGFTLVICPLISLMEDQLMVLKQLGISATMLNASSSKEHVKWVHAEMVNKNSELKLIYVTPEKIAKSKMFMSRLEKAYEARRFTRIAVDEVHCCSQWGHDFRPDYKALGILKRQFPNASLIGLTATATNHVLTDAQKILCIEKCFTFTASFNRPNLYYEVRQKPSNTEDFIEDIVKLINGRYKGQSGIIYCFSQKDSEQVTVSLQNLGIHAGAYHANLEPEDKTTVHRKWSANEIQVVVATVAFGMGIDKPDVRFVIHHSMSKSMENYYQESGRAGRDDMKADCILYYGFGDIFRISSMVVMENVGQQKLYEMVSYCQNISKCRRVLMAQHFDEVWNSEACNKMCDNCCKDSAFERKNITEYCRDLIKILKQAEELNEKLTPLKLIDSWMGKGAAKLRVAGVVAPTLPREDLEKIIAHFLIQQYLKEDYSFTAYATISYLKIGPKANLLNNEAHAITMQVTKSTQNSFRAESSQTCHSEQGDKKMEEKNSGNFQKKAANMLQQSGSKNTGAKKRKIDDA
Summary of the method: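 50 nM RECQ1T1 preincubated 15 min with compound in Tris pH 8.0 buffer with MgCl2, DTT, Tween-20 and 2.5 ug/ml poly(dI-dC); started with 200 nM TAMRA/BHQ-2 forked duplex and 2 mM ATP. Unwinding read as fluorescence (525/598 nm), two reads 2 h apart.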

[9] = Quantitative high throughput screen for delayed death inhibitors of the malarial parasite plastid, 96 hour incubation (AID 488745);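 note: luciferase-expressing P. falciparum in erythrocytes at 2% hematocrit and 0.1% parasitemia; series mostly up to about 29 µM; nearly all actives have a fitted effect of over 70% in size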
Summary of the method: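 Infected erythrocytes were added to compound in Albumax-supplemented RPMI 1640 at 0.1% parasitemia and 2% hematocrit (final), incubated 96 h at 37 C under 5% CO2, then luciferase reagent was added and luminescence measured.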

[10] = Quantitative high throughput screen for delayed death inhibitors of the malarial parasite plastid, 48 hour incubation (AID 488752); note: nearly all actives have a fitted effect of over 65% in size
Summary of the method: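 Readout is firefly luciferase luminescence from a reporter integrated into the parasite genome, with lower signal taken as inhibited growth. Infected red cells (0.1% parasitemia, 2% hematocrit final) are cultured with compound for one 48 h cycle at 37 C.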

[11] = target: M-phase phosphoprotein 8 (Homo sapiens) (UniProt Q99549); test: qHTS Validation Assay for Inhibitors for MPP8 Chromodomain Interactions with Methylated Histone Tails (AID 488949);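 note: 50 nM MPP8 with 50 nM peptide preformed then compounds added for 30 min; AlphaScreen signal from MPP8 chromodomain bound to biotinylated H3K9me3 peptide; top concentration of the series differs between compounds; nearly all actives have a fitted effect of over 55% in size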
Sequence of M-phase phosphoprotein 8 (Homo sapiens) (Q99549 whole entry, looked up): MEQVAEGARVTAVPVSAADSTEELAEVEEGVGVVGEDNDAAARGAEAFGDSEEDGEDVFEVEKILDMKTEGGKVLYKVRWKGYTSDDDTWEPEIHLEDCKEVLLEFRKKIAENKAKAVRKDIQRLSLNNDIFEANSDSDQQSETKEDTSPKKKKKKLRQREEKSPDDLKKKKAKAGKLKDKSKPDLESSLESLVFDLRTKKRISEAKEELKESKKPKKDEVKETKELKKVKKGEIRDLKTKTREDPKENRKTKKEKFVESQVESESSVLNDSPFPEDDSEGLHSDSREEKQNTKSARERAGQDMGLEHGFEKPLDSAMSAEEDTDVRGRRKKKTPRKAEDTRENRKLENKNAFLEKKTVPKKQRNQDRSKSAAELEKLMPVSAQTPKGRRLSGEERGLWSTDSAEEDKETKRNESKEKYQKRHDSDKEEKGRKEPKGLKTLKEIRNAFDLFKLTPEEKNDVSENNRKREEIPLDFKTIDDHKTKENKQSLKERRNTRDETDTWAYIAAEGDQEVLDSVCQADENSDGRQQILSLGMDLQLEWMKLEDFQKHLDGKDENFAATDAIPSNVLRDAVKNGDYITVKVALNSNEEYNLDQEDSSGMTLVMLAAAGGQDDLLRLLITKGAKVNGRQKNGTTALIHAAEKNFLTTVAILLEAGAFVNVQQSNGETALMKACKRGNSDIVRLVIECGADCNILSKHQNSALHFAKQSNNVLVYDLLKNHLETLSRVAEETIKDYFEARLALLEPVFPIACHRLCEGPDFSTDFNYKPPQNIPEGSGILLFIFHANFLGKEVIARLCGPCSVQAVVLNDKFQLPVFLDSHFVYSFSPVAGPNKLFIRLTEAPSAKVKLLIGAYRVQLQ
Summary of the method: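 Chemiluminescent proximity assay: histidine-tag capture via nickel acceptor beads, biotin peptide via streptavidin donor beads. Protein and peptide each at 50 nM, pH 7.4, with 30 min incubations at room temperature for complex formation, compound exposure and bead binding.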

[12] = target: Transient receptor potential cation channel subfamily V member 1 (Homo sapiens) (UniProt Q8NER1); test: HTS Assay for Compounds that Act as Enhancers of the Vanilloid Receptor 1 (AID 488979)
Sequence of Transient receptor potential cation channel subfamily V member 1 (Homo sapiens) (Q8NER1 whole entry, looked up): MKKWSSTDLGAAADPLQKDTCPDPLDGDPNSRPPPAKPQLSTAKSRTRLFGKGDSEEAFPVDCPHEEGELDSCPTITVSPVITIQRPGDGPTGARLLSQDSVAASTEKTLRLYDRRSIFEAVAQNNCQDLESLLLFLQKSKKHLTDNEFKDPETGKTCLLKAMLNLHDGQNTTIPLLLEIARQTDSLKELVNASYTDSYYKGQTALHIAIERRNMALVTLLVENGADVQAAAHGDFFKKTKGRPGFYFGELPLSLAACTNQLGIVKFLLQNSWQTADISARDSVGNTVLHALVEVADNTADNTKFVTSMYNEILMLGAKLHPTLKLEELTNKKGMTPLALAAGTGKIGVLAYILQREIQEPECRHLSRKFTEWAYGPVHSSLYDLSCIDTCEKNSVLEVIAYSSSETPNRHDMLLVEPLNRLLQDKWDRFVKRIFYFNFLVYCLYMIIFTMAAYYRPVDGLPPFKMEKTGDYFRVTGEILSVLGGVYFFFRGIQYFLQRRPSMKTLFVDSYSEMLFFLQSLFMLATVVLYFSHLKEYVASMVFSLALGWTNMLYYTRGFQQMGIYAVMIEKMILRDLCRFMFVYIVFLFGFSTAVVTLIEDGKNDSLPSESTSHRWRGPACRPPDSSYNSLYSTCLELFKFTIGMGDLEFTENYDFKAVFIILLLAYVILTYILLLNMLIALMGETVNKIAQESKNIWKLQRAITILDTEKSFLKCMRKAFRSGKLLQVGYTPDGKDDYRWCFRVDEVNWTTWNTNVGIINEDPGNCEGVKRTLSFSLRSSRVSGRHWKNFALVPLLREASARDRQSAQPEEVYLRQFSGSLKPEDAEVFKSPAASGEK
Summary of the method: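 TRPV1-expressing cells loaded with Fluo-8 calcium dye; compounds added and calcium influx read kinetically for 3 min (agonist phase), then capsaicin at EC20 added and read 2 min more for enhancement. Fluorescence ex 480/em 520 nm.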

[13] = target: Thyrotropin receptor (Homo sapiens) (UniProt P16473); test: qHTS Assay for Antagonists of the Thyroid Stimulating Hormone Receptor (AID 488980); note: series mostly up to about 58 µM
Sequence of Thyrotropin receptor (Homo sapiens) (P16473 whole entry, looked up): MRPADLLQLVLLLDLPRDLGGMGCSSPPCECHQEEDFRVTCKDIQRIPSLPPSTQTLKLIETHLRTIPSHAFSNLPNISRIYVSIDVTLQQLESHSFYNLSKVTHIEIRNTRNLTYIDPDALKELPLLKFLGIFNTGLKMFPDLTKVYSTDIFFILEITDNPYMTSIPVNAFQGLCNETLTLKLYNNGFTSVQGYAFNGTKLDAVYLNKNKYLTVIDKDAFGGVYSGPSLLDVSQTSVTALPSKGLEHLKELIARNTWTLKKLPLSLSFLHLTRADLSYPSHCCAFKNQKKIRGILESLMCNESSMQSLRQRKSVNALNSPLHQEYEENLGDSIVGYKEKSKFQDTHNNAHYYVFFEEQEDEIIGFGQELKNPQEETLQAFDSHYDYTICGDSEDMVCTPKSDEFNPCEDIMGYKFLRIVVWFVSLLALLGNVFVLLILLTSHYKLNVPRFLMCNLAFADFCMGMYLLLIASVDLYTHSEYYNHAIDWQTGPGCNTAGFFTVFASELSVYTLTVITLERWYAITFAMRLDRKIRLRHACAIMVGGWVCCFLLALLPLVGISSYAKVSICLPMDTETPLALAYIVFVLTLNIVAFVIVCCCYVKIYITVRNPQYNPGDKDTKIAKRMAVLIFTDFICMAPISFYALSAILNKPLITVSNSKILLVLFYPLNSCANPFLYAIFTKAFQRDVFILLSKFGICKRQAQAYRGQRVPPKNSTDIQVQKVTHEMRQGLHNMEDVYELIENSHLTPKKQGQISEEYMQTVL
Summary of the method: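 Inhibition of TSH-stimulated cAMP accumulation was quantified by homogeneous time-resolved FRET in TSHR-transfected HEK293 cells. Agonist: TSH, 4 nM final (EC80).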

[14] = target: Galactokinase (Homo sapiens) (UniProt P51570); test: qHTS Validation Assay for Inhibitors of Human Galactokinase (GALK) (AID 493189)
Sequence of Galactokinase (Homo sapiens) (P51570 whole entry, looked up): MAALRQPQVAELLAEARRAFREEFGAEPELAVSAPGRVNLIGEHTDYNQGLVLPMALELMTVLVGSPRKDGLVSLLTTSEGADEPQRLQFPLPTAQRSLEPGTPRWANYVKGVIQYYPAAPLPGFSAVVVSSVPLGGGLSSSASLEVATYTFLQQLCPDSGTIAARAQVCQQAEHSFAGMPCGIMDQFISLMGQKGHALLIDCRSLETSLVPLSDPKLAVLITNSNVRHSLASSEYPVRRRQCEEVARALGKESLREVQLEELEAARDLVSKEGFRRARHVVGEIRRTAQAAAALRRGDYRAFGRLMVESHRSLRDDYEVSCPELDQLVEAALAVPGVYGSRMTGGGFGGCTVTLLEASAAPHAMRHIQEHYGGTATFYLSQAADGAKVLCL
Summary of the method: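 Enzyme activity is inferred from ATP consumption: human GALK phosphorylates galactose (100 uM) using 35 uM ATP for 1 h at room temperature, and luciferase-based Kinase-Glo Plus reports unconsumed ATP.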

[15] = Validation screen for small molecules that induce DNA re-replication in SW480 colon adenocarcinoma cells (AID 504364)
Summary of the method: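 250 cells/well; compound pinned in; 48 hr, 37 C, 5% CO2; Hoechst added, 40 min; nuclear fluorescence imaged, 405 ex / 500-530 em; re-replication scored as increase in high-intensity nuclei.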

[16] = system: Zika virus NS2B-NS3 protease; test: Primary screen GU AMC qHTS for Zika virus inhibitors (AID 1347154); note: nearly all actives have a fitted effect of over 70% in size
Summary of the method: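 Unlinked Zika NS2B hydrophilic domain/NS3 protease domain noncovalent complex (25 nM final) in 10 mM Tris-HCl pH 8.0, 0.01% Tween 20, with AMC peptide substrate. Fluorescence (ex 340, em 450 nm) change over 15 min, room temperature; percent inhibition fitted to 4-parameter Hill equation.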

[17] = Primary qHTS for small molecule stabilizers of the endoplasmic reticulum resident proteome: Secreted ER Calcium Modulated Protein (SERCaMP) assay (AID 1508630); note: potency is the fitted concentration of half-maximal effect
Summary of the method: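 GLuc-SERCaMP-expressing SH-SY5Y cells, pretreated 16 h with compound, are challenged with thapsigargin to empty ER calcium stores; after 4 h, coelenterazine is added directly to the medium and luminescence is imaged.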

SMILES: CCCCCCCCCCCCC/C=C/[C@@H](O)[C@@H](N)CO
- Potency [1]: inactive
- Potency [2]: inactive
- Potency [3]: inactive
- Potency [4]: inactive
- Potency [5]: inactive
- Potency [6]: inactive
- Potency [7]: inactive
- Potency [8]: inactive
- Potency [9]: inactive
- Potency [10]: inactive
- Potency [11]: inactive
- outcome [12]: inactive
- outcome [13]: inactive
- outcome [14]: inactive
- outcome [15]: inactive
- Potency [16]: inactive
- Potency [17]: 1120 nM (active)
- activity change, negative = inhibition [17]: -29.5% [at 3.88 µM]

SMILES: CCCCC/C=C\CC1OC1CCCCCCCC(=O)O (stereo not given)
- activity change, negative = inhibition [16]: 6.59% [at 0.59 µM]
- activity change, negative = inhibition [17]: -29.7% [at 0.478 µM]
